KB-3-1 cytotox – KB-3-1 parental cell cytotoxicity; Potency, µM (highest dose often 46.1 µM), usual class: cytotoxic; KB-3-1 viability, CellTiter-Glo ATP luminescence, 72 h; AID 1347075; 1.4% of 400,000 active; further: on the % scale 0 is the no-effect control and ±100 the full control effect; nearly all actives have a fitted effect of over 60% in size
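Multi-concentration cytotoxicity screen in KB-3-1 cells grown in DMEM lacking phenol red with 10% FBS. After 72 h at 37 °C with compound, ATP-dependent luminescence was recorded.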
HT1080 IDH1KD tx – HT-1080 IDH1 knockdown cell toxicity (counter line); AID 686971; 2% of 360,000 active; Potency, µM (doses to about 46.1 µM), inactives show top-dose activity, negative = toxicity, most hits filed as cytotoxic; HT-1080 IDH1 knockdown viability, ATP luminescence, 48 h;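 further: 0% = DMSO wells and -100% = cell-free medium wells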
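CellTiter-Glo luminescence after 48 h compound exposure at 37 degrees C of IDH1-knockdown HT-1080 cells in 5% FBS RPMI. %Activity scaled between DMSO wells and cell-free media wells, with curves fitted and assigned curve classes.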
HT1080-NT tox – kills 2HG-producing HT-1080-NT fibrosarcoma cells | AID 686970 | 1.6% of 360,000 active | HT-1080-NT fibrosarcoma viability, CellTiter-Glo ATP luminescence, 48 h | Potency, µM (doses to about 46.1 µM), for inactives: top-dose activity, negative = less viability, most hits filed as cytotoxic;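 further: NT is the 2HG producing partner of a matched IDH1 knockdown line; 0% = DMSO-treated cells and -100% = media-only wells without cells; nearly all actives have a fitted effect of over 55% in size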
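Fibrosarcoma NT cells, 750 per well in 5% FBS RPMI, were exposed to compound for 48 hours. Viability: CellTiter-Glo luminescence.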
HepG2 tox-1 – counter-screen for TGF-b inhibitors: cytotoxicity in HepG2 cells | HepG2 CAGA-GFP viability, ATP luminescence, 18 h | AID 588856 | 0.76% of 410,000 active | Potency, µM (doses to about 46.1 µM), for the others: at the highest dose activity change, negative = cytotoxicity, actives largely listed as cytotoxic
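CellTiter-Glo luminescence gave cytotoxicity after 18 hours at 37 degrees C. The cells were HepG2 CAGA-GFP in 1% FBS DMEM, stimulated with 500 pg/mL TGF-beta after compound addition. %Activity was normalised to no-cell wells (complete cell-killing) and DMSO (no toxicity), and curves were fitted and classified.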
KB-V1 MDR tox – KB-V1 MDR subline cytotoxicity | KB-V1 MDR cells viability, CellTiter-Glo, 72 h | Potency, µM (highest dose often 46.1 µM), hits mostly cytotoxic | 3.4% of 400,000 active; further: on the % scale 0 is the no-effect control and ±100 the full control effect; nearly all actives have a fitted effect of over 60% in size
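Cytotoxicity via CellTiter-Glo luminescence after 72 h compound exposure at 37 degrees C. Cells: drug-selected KB-V1 line, DMEM phenol-red free plus 10% FBS. Compounds tested at multiple concentrations; normalized data fitted to concentration-effect curves.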
TGFb inhibitor – TGF-b pathway inhibition; AID 588855; HepG2 CAGA-GFP TGF-b/SMAD3 reporter, GFP fluorescence, 18 h; TGF-beta stimulated, 500 pg/mL final; Potency, µM (doses to about 46.1 µM), for inactives: at the highest dose activity, negative = inhibition, usual class: inhibitors; 1.2% of 410,000 active; further: on the % scale 0 is the no-effect control and ±100 the full control effect; nearly all actives have a fitted effect of over 65% in size
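First, reporter cells (HEPG2 CAGA-GFP) rested 2 h at 37 degrees C. Next, compounds were pinned in and TGF-beta added to 500 pg/mL final. After 18 h, GFP was imaged per cell and summed per well.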
TGFb CAGA inh – confirmation of TGF-b signaling inhibitors in HepG2 reporter cells | shares compounds with TGFb inhibitor | HepG2 CAGA-GFP TGF-b reporter, GFP fluorescence, 18 h; cells stimulated with TGF-beta, 500 pg/mL | Potency, µM (doses to about 46.1 µM), for inactives: top-dose activity, negative = inhibition, actives largely listed as inhibitors | 63% of 1,600 active | AID 720534; further: on the % scale 0 is the no-effect control and ±100 the full control effect; nearly all actives have a fitted effect of over 65% in size
HepG2 tox-2 – counter-screen for TGF-b inhibitors: cytotoxicity in HepG2 cells; shares compounds with TGFb inhibitor; HepG2 CAGA-GFP viability, ATP luminescence, 18 h; cells stimulated with TGF-beta, 500 pg/mL; Potency, µM (series often up to 46.1 µM), for the others: at the highest dose activity, negative = cytotoxicity, usual class: inhibitors; 27% of 1,600 active; further: on the % scale 0 is the no-effect control and ±100 the full control effect; nearly all actives have a fitted effect of over 70% in size
TGFb CCL64 inh – orthogonal confirmation of TGF-b inhibitors in CCL64 cells; shares compounds with TGFb inhibitor; CCL64 CAGA-GFP reporter, TGF-b stimulated, GFP fluorescence, 18 h; Potency, µM (top dose mostly 46.1 µM), without a hit: at the highest dose activity, negative = inhibition, actives largely listed as inhibitors; 41% of 1,600 active; AID 720536; further: nearly all actives have a fitted effect of over 65% in size
TGFb COP inh – validation of TGF-b inhibitors in HepG2 COP promoter reporter; 3% of 1,600 active; shares compounds with TGFb inhibitor; HepG2 COP-GFP TGF-b reporter, GFP fluorescence, 18 h; cells stimulated by added recombinant TGF-beta; Potency, µM (doses to about 46.1 µM), for the others: at the highest dose activity, negative = inhibition, actives largely listed as inhibitors; further: nearly all actives have a fitted effect of over 70% in size
An asterisk follows results filed as active; i = inactive; ? = inconclusive; / = no result given. Hits are enriched below; roughly 6.6% of the tested compounds scored in any of these assays. The call rests on the fitted dose curve; in most records, active means well fitted curve in the direction sought with a large enough effect; inconclusive means small, poorly fitted or top-dose-only effect, or another doubt; inactive means no such curve, though single readings can be large; an effect the other way counts as inactive or inconclusive. Potency means the concentration at half of the fitted maximal effect.

SMILES	KB-3-1 cytotox	HT1080 IDH1KD tx	HT1080-NT tox	HepG2 tox-1	KB-V1 MDR tox	TGFb inhibitor	TGFb CAGA inh	HepG2 tox-2	TGFb CCL64 inh	TGFb COP inh
O=C1CCCc2cc(S(=O)(=O)NCC3CCC(C(=O)Nc4ccc(Cl)cc4)CC3)ccc2N1 (stereo not drawn)	i	/	/	-28%	i	4%	/	/	/	/
CCN(CC)c1nc(Nc2ccccc2)nc(Oc2ccc(=O)[nH]n2)n1	i	-15%	4%	-58%	i	2%	/	/	/	/
N#C/C(=N\Nc1ccc(Cl)cc1)C(=O)c1ccsc1	?	?	?	-27%	?	?	8.2µM*	7.3µM*	21µM*	15%
CC[C@]12c3[nH]c4ccc(Cl)cc4c3CCN1C(=O)[C@@H](CC(=O)NCc1cccc(C(F)(F)F)c1)C[C@@H]2C(=O)N1CCN(C(=O)c2ccco2)CC1	i	?	?	6%	i	13µM*	16µM*	?	10µM*	64%
CCC(=O)NC1=C(NC(C)c2ccccc2)C(=O)c2ccccc2C1=O (stereo not drawn)	i	-1%	-9%	-9%	?	-14%	/	/	/	/
Clc1ccc2nc(-c3ccco3)c(Cc3ccccc3)n2c1	i	?	?	-19%	i	11µM*	15µM*	?	?	19%
CC(=O)N1N=C(c2ccc(C)cc2)CC1c1cn(-c2ccccc2)nc1-c1cccs1 (stereo not drawn)	i	/	/	3%	i	6%	/	/	/	/
COC(=O)c1[nH]c2c(c1C)C(=O)CC(c1ccccc1)C2 (stereo not drawn)	1.3µM*	?	0.45µM*	1%	0.58µM*	?	?	0%	?	-12%
COc1ccc(Nc2ncnc3c2nc2n3CCCCC2)cc1	i	/	/	-2%	i	-7%	/	/	/	/
CC(C)Sc1ncc(Cl)c(C(=O)Nc2ccc(S(=O)(=O)N(C)c3ccccc3)cc2)n1	i	/	/	-35%	i	-21%	/	/	/	/
CC(Oc1ccc(Cl)cc1Cl)C(=O)NC1=NN(c2ccccc2)C(=O)C1 (stereo not drawn)	i	?	-29%	-28%	i	18µM*	?	?	?	61%
O=C(COc1ccc(-c2nnc(N3CCCCC3)c3ccccc23)cc1)N1CCCCC1	?	?	-23%	-32%	?	18µM*	23µM*	-20%	-35%	2%
CN(CC(=O)Nn1cnnc1)S(=O)(=O)c1ccc(Br)cc1	i	-13%	14%	0%	i	-21%	/	/	/	/
O=C(COc1cccnc1[N+](=O)[O-])Nc1cccc(Br)c1	i	-26%	-1%	-4%	i	-1%	/	/	/	/

Screening data as filed in PubChem.
